Reference: PubChem BioAssay (NCATS)
Active and inactive are the calls of the source. Unless noted, calls come from the whole dose curve; as a rule, active = well fitted curve in the direction sought with a large enough effect; inconclusive = small, poorly fitted or top-dose-only effect, or another doubt; inactive = no such curve, though single readings can be large; an effect the other way counts as inactive or inconclusive.

Assays:
[1] = Cell Viability - LYMP2-003 (AID 965);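 note: cells exposed to compounds for 24 h before reading; nearly all actives have a fitted effect of over 50% in size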
Outline: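 CellTiter-Glo luminescence quantified ATP loss after 24 h compound treatment of LYMP2-003 lymphoblastoid cells at 37 C. Titration series were fitted with the standard Hill equation to give AC50.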

[2] = Cell Viability - LYMP2-004 (AID 966); note: nearly all actives have a fitted effect of over 65% in size
Outline: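 AC50 values come from Hill modelling of concentration-dependent loss of intracellular ATP, measured by CellTiter-Glo luminescence. Human LYMP2-004 lymphoblastoid cells (2500/well) were exposed to compound for 24 h at 37 C.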

[3] = Cell Viability - LYMP2-005 (AID 967); note: series mostly up to about 92 µM
Outline: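 LYMP2-005 human lymphoblastoid cells (2500/well) were treated with compounds for 24 h at 37 C. Intracellular ATP was then measured by CellTiter-Glo luminescence after 30 min at room temperature. AC50 values came from Hill-equation fits of qHTS concentration-response data.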

[4] = Cell Viability - LYMP2-009 (AID 968); note: series mostly up to about 92 µM; nearly all actives have a fitted effect of over 55% in size
[5] = Cell Viability - LYMP2-011 (AID 969); note: nearly all actives have a fitted effect of over 60% in size
Outline: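 Cytotoxicity qHTS with ATP content as read-out: lymphoblastoid cells (2500/well) exposed to compound for 24 h at 37 C, then luciferase luminescence measured. Concentration-response data fitted with the standard Hill equation to give AC50.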

[6] = Cell Viability - LYMP2-015 (AID 971); note: nearly all actives have a fitted effect of over 55% in size
Outline: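 Cytotoxicity readout: decrease in intracellular ATP (CellTiter-Glo luminescence) in 2500 LYMP2-015 lymphoblastoid cells/well after 24 h compound exposure at 37 C. Concentration-response data fitted with the standard Hill equation to give AC50.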

[7] = Cell Viability - LYMP2-019 (AID 973); note: nearly all actives have a fitted effect of over 55% in size
Outline: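 AC50 values come from Hill-equation fits of luminescent intracellular ATP (CellTiter-Glo, 30 min, room temperature) following 24 h compound exposure at 37 C. Cells: LYMP2-019 lymphoblastoid line, 2500 per well, in complete culture medium.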

[8] = Cell Viability - LYMP2-021 (AID 974); note: nearly all actives have a fitted effect of over 55% in size
Outline: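 AC50 values come from Hill-equation fits to CellTiter-Glo luminescence (ATP content), read after 24 hour compound exposure at 37 C of 2500 LYMP2-021 lymphoblastoid cells/well; tetraoctylammonium bromide as positive control.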

[9] = Cell Viability - LYMP2-023 (AID 975)
Outline: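 Intracellular ATP, read by CellTiter-Glo luminescence, reports viability after 24 hr compound exposure at 37 C. 2500 lymphoblastoid cells/well (LYMP2-023) seeded 5 hr beforehand; Hill fits give AC50; positive control tetraoctylammonium bromide.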

[10] = Cell Viability - LYMP2-025 (AID 976); note: series mostly up to about 92 µM
Outline: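 Cytotoxicity read as loss of intracellular ATP (luciferase luminescence) after 24 h compound treatment at 37 C. Uses LYMP2-025 lymphoblastoid cells in 1536-well format; Hill-equation modelling gives AC50; tetraoctylammonium bromide as positive control.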

[11] = Cell Viability - LYMP2-002 (AID 977); note: series mostly up to about 92 µM
Outline: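 Human lymphoblastoid cells (2500/well) in complete medium were preincubated 5 hr at 37 C, then exposed to compounds for 24 hr at 37 C. Intracellular ATP was read by CellTiter-Glo luminescence; AC50 came from Hill-equation concentration-response fits.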

[12] = Cell Viability - LYMP2-006 (AID 978); note: series mostly up to about 92 µM; nearly all actives have a fitted effect of over 60% in size
Outline: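 Potency values are Hill-fit AC50s for decreases in intracellular ATP (CellTiter-Glo luminescence). LYMP2-006 lymphoblastoid cells, 2500 per well, were exposed to compound in complete culture medium for 24 hr at 37 C.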

[13] = Cell Viability - LYMP2-007 (AID 979);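 note: cells exposed to compound for 24 h before reading; nearly all actives have a fitted effect of over 60% in size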
Outline: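 AC50 values come from Hill-equation fits of luminescent intracellular ATP (CellTiter-Glo, 30 min, room temperature) following 24 h compound exposure at 37 C. Cells: LYMP2-007 lymphoblastoid line, 2500 per well, in complete culture medium.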

[14] = Cell Viability - LYMP2-008 (AID 980); note: nearly all actives have a fitted effect of over 60% in size
Outline: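 Cytotoxicity determined from ATP-dependent luciferase luminescence (CellTiter-Glo) following 24 h compound exposure of human lymphoblastoid LYMP2-008 cells at 37 C. Concentration-response data fitted to the Hill equation to give AC50.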

[15] = Cell Viability - LYMP2-012 (AID 982)
[16] = Cell Viability - LYMP2-014 (AID 983); note: series mostly up to about 92 µM; nearly all actives have a fitted effect of over 50% in size
Outline: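 Intracellular ATP loss, read by luciferase luminescence, measures acute cytotoxicity after 24 h compound exposure of lymphoblastoid LYMP2-014 cells (2500/well, 37 C). Concentration-response data fitted to the Hill equation for AC50.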

[17] = Cell Viability - LYMP2-016 (AID 984); note: nearly all actives have a fitted effect of over 55% in size
Outline: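 Cytotoxicity was scored by luminescent ATP content (CellTiter-Glo) after 24 h compound exposure at 37 C of a human lymphoblastoid line at 2500 cells/well. Concentration-response data were fitted to the Hill equation for AC50.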

[18] = Cell Viability - LYMP2-018 (AID 985); note: nearly all actives have a fitted effect of over 50% in size
Outline: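 Viability read as CellTiter-Glo luminescence (cellular ATP) after 24 hr compound exposure at 37 C of 2500 LYMP2-018 lymphoblastoid cells/well, pre-plated 5 hr. Hill-equation modelling gave AC50.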

[19] = Cell Viability - LYMP2-020 (AID 986)
Outline: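 Cytotoxicity in qHTS format: luminescent ATP readout from CellTiter-Glo after 24 h compound exposure at 37 C in complete medium. LYMP2-020 lymphoblastoid cells were seeded at 2500/well; concentration-response data fitted to the Hill equation for AC50.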

[20] = Cell Viability - LYMP2-024 (AID 988); note: nearly all actives have a fitted effect of over 60% in size
Outline: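 Cytotoxicity was taken as a decrease in ATP (CellTiter-Glo luminescence) after 24 hr compound exposure at 37 C of LYMP2-024 lymphoblastoid cells, 2500 cells/well. Concentration-response data were fitted to the Hill equation to give AC50.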

[21] = Cell Viability - LYMP2-026 (AID 989); note: nearly all actives have a fitted effect of over 50% in size
Outline: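 Cytotoxicity read as ATP-dependent luminescence (CellTiter-Glo, 30 min room temperature) after 24 h compound treatment at 37 C. LYMP2-026 lymphoblastoid line seeded at 2500 cells/well; AC50 derived by standard Hill equation.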

[22] = Cell Viability - LYMP1-002 - Assay at 24 hr (AID 993)
Outline: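 qHTS cytotoxicity at 24 h: CellTiter-Glo ATP luminescence in lymphoblastoid line LYMP1-002 incubated with compound at 37 °C. Concentration-response modeled with the Hill equation for AC50; tetraoctylammonium bromide served as positive control.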

[23] = qHTS Assay for Identification of Small Molecule Inducers of Hypoxia Response (AID 2120; active = well fitted curve in the direction sought with a large enough effect in the signal ratio, with a control signal flat, not every such curve was filed as active; inconclusive = small, poorly fitted or top-dose-only effect, or a change in a side signal; inactive = no such curve, though single readings can be large or run the other way; the % refers to the signal ratio)
Outline: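 Reporter induction read as the CCF4 blue/green (460nm/530nm) emission ratio after 2.5 h dye loading at room temperature. ME-180 HRE-beta-lactamase cells received titrated compounds for 17 h at 37 degrees Celsius; AC50 values derived.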

[24] = target: Estrogen receptor (Homo sapiens) (UniProt P03372); assay: qHTS assay for small molecule antagonists of estrogen receptor alpha signaling (AID 588513; active = well fitted curve in the direction sought with a large enough effect in the signal ratio, with a control signal flat, not every such curve was filed as active; inconclusive = small, poorly fitted or top-dose-only effect, or effect the other way, or a change in a side signal; inactive = no such curve, though single readings can be large or run the other way; the % refers to the signal ratio; note: potency is the fitted concentration of half-maximal effect)
Outline: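 Antagonist mode: inhibition of 0.5 nM 17-beta-estradiol-driven beta-lactamase reporter in HEK 293 ER-alpha-UAS-bla cells, 18 h at 37C, CCF4 readout after 2 h at RT. Normalised to estradiol and DMSO; titration fitted to Hill.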

[25] = target: Estrogen receptor (Homo sapiens) (UniProt P03372); assay: qHTS assay for small molecule agonists of estrogen receptor alpha signaling (AID 588514; calls by dose curve; note: potency is the fitted concentration of half-maximal effect; nearly all actives have a fitted effect of over 70% in size)
Outline: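 EC50 and efficacy came from Hill fits of beta-lactamase reporter signal (CCF4 dye, 2 h at room temperature) scaled between DMSO and 20 nM 17-beta-estradiol. Agonist mode: HEK293 ER-alpha-UAS-bla cells in charcoal/dextran-stripped serum medium, 18 h compound exposure at 37 C.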

Measured: Potency

Chain of Estrogen receptor (Homo sapiens) (P03372 whole entry, looked up): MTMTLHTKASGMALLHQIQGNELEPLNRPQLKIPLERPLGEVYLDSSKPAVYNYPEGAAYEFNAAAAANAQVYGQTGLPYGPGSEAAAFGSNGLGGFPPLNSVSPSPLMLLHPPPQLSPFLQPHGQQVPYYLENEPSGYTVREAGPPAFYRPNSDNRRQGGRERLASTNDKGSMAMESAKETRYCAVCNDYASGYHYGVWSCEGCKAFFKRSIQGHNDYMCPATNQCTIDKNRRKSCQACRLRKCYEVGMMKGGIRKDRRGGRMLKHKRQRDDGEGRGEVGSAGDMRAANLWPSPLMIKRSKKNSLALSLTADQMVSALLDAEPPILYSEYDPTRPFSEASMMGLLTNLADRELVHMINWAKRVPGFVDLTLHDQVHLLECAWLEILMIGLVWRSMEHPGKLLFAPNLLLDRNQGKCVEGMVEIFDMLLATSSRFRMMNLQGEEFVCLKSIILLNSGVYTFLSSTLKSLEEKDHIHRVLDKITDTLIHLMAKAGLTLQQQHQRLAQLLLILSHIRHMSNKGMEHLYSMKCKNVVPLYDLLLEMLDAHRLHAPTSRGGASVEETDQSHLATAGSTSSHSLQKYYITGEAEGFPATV

C[C@H]1CCCC(=O)CCC/C=C/c2cc(O)cc(O)c2C(=O)O1
active: [24] 14.1 µM [inconclusive] | [25] 10 nM
inactive: all other assays above
